# The supplement of paper PMC4466140
# Columns and labels:
# Assay in all cases: SPOT peptide array binding signal intensity (averaged, normalized) (arbitrary units (background-subtracted, floor 0; scale differs between SH3 domains)); higher = stronger binding of the SH3 domain to the peptide
# AgAbp1 = target: AgAbp1
# Procedure, shortened: (§1)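 Four yeast species supplied the SH3 domains, which were expressed as GST fusions in E. coli BL21(DE3) and purified on glutathione Sepharose. Incubation with cellulose membranes carrying synthetic 15-mer peptides, cysteines exchanged for serines, ran overnight at 4°C at 10 μg/ml in TBS-based blocking buffer. Binding signal is reported as normalized, background-subtracted spot intensity averaged over replicates, in arbitrary units not shared between domains.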
# AgBbc1 = target: AgBbc1
# Procedure, shortened: as §1
# AgBem1-D1 = target: AgBem1-D1
# Procedure, shortened: as §1
# AgBzz1-D1 = target: AgBzz1-D1
# Procedure, shortened: as §1
# AgBzz1-D2 = target: AgBzz1-D2
# Procedure, shortened: as §1
# AgCyk3 = target: AgCyk3
# Procedure, shortened: as §1
# AgFus1 = target: AgFus1
# Procedure, shortened: as §1
# AgHof1 = target: AgHof1
# Procedure, shortened: as §1
# AgHse1 = target: AgHse1
# Procedure, shortened: as §1
# AgLsb1 = target: AgLsb1
# Procedure, shortened: as §1
# AgLsb4 = target: AgLsb4
# Procedure, shortened: as §1
# AgMyo5 = target: AgMyo5
# Procedure, shortened: as §1
# AgNbp2 = target: AgNbp2
# Procedure, shortened: as §1
# AgRvs167 = target: AgRvs167
# Procedure, shortened: as §1
# AgSho1 = target: AgSho1
# Procedure, shortened: as §1
# AgSla1-D1-D2 = target: AgSla1-D1-D2
# Procedure, shortened: as §1
# AgSla1-D3 = target: AgSla1-D3
# Procedure, shortened: as §1
# CaAbp1-D1 = target: CaAbp1-D1
# Procedure, shortened: as §1
# CaAbp1-D2 = target: CaAbp1-D2
# Procedure, shortened: as §1
# CaBbc1 = target: CaBbc1
# Procedure, shortened: as §1
# CaBem1-D1 = target: CaBem1-D1
# Procedure, shortened: as §1
# CaBzz1-D1 = target: CaBzz1-D1
# Procedure, shortened: as §1
# CaBzz1-D2 = target: CaBzz1-D2
# Procedure, shortened: as §1
# CaCyk3 = target: CaCyk3
# Procedure, shortened: as §1
# CaFus1 = target: CaFus1
# Procedure, shortened: as §1
# CaHof1 = target: CaHof1
# Procedure, shortened: as §1
# CaHse1 = target: CaHse1
# Procedure, shortened: as §1
# CaLsb1 = target: CaLsb1
# Procedure, shortened: as §1
# CaLsb4 = target: CaLsb4
# Procedure, shortened: as §1
# CaMyo5 = target: CaMyo5
# Procedure, shortened: as §1
# CaNbp2 = target: CaNbp2
# Procedure, shortened: as §1
# CaRvs167 = target: CaRvs167
# Procedure, shortened: as §1
# CaRvs167-3 = target: CaRvs167-3
# Procedure, shortened: as §1
# CaSho1 = target: CaSho1
# Procedure, shortened: as §1
# CaSla1-D1-D2 = target: CaSla1-D1-D2
# Procedure, shortened: as §1
# CaSla1-D3 = target: CaSla1-D3
# Procedure, shortened: as §1
# ScAbp1 = target: ScAbp1
# Procedure, shortened: as §1
# ScBbc1 = target: ScBbc1
# Procedure, shortened: as §1
# ScBem1-D1 = target: ScBem1-D1
# Procedure, shortened: as §1
# ScBzz1-D1 = target: ScBzz1-D1
# Procedure, shortened: as §1
# ScBzz1-D2 = target: ScBzz1-D2
# Procedure, shortened: as §1
# ScCyk3 = target: ScCyk3
# Procedure, shortened: as §1
# ScFus1 = target: ScFus1
# Procedure, shortened: as §1
# ScHof1 = target: ScHof1
# Procedure, shortened: as §1
# ScHse1 = target: ScHse1
# Procedure, shortened: as §1
# ScLsb1 = target: ScLsb1
# Procedure, shortened: as §1
# ScLsb2 = target: ScLsb2
# Procedure, shortened: as §1
# ScLsb3 = target: ScLsb3
# Procedure, shortened: as §1
# ScLsb4 = target: ScLsb4
# Procedure, shortened: as §1
# ScMyo3 = target: ScMyo3
# Procedure, shortened: as §1
# ScMyo5 = target: ScMyo5
# Procedure, shortened: as §1
# ScNbp2 = target: ScNbp2
# Procedure, shortened: as §1
# ScPex13 = target: ScPex13
# Procedure, shortened: as §1
# ScRvs167 = target: ScRvs167
# Procedure, shortened: as §1
# ScSho1 = target: ScSho1
# Procedure, shortened: as §1
# ScSla1-D1-D2 = target: ScSla1-D1-D2
# Procedure, shortened: as §1
# ScSla1-D3 = target: ScSla1-D3
# Procedure, shortened: as §1
# SpAbp1-D1 = target: SpAbp1-D1
# Procedure, shortened: as §1
# SpBbc1 = target: SpBbc1
# Procedure, shortened: as §1
# SpBzz1-D1 = target: SpBzz1-D1
# Procedure, shortened: as §1
# SpBzz1-D2 = target: SpBzz1-D2
# Procedure, shortened: as §1
# SpCyk3 = target: SpCyk3
# Procedure, shortened: as §1
# SpHof1 = target: SpHof1
# Procedure, shortened: as §1
# SpHof1-2 = target: SpHof1-2
# Procedure, shortened: as §1
# SpHof1-3 = target: SpHof1-3
# Procedure, shortened: as §1
# SpHse1 = target: SpHse1
# Procedure, shortened: as §1
# SpLsb1 = target: SpLsb1
# Procedure, shortened: as §1
# SpLsb4 = target: SpLsb4
# Procedure, shortened: as §1
# SpMyo1 = target: SpMyo1
# Procedure, shortened: as §1
# SpNbp2 = target: SpNbp2
# Procedure, shortened: as §1
# SpPex13 = target: SpPex13
# Procedure, shortened: as §1
# SpRvs167 = target: SpRvs167
# Procedure, shortened: as §1
# SpSla1-D1-D2 = target: SpSla1-D1-D2
# Procedure, shortened: as §1
# SpSla1-D3 = target: SpSla1-D3
# Procedure, shortened: as §1
binder,measurement,setting,value
RTRRRPPPPPIPSTQ,SPOT peptide array binding signal intensity,AgAbp1,334
same,SPOT peptide array binding signal intensity,AgBbc1,531
same,SPOT peptide array binding signal intensity,AgBem1-D1,308
same,SPOT peptide array binding signal intensity,AgBzz1-D1,3430
same,SPOT peptide array binding signal intensity,AgBzz1-D2,1460
same,SPOT peptide array binding signal intensity,AgCyk3,2
same,SPOT peptide array binding signal intensity,AgFus1,87
same,SPOT peptide array binding signal intensity,AgHof1,256
same,SPOT peptide array binding signal intensity,AgHse1,91
same,SPOT peptide array binding signal intensity,AgLsb1,370
same,SPOT peptide array binding signal intensity,AgLsb4,136
same,SPOT peptide array binding signal intensity,AgMyo5,339
same,SPOT peptide array binding signal intensity,AgNbp2,2690
same,SPOT peptide array binding signal intensity,AgRvs167,99.3
same,SPOT peptide array binding signal intensity,AgSho1,27
same,SPOT peptide array binding signal intensity,AgSla1-D1-D2,23
same,SPOT peptide array binding signal intensity,AgSla1-D3,735
same,SPOT peptide array binding signal intensity,CaAbp1-D1,748
same,SPOT peptide array binding signal intensity,CaAbp1-D2,1060
same,SPOT peptide array binding signal intensity,CaBbc1,965
same,SPOT peptide array binding signal intensity,CaBem1-D1,124
same,SPOT peptide array binding signal intensity,CaBzz1-D1,7320
same,SPOT peptide array binding signal intensity,CaBzz1-D2,4870
same,SPOT peptide array binding signal intensity,CaCyk3,53.5
same,SPOT peptide array binding signal intensity,CaFus1,452
same,SPOT peptide array binding signal intensity,CaHof1,0.5
same,SPOT peptide array binding signal intensity,CaHse1,21
same,SPOT peptide array binding signal intensity,CaLsb1,1.25
same,SPOT peptide array binding signal intensity,CaLsb4,1170
same,SPOT peptide array binding signal intensity,CaMyo5,19.8
same,SPOT peptide array binding signal intensity,CaNbp2,1440
same,SPOT peptide array binding signal intensity,CaRvs167,111
same,SPOT peptide array binding signal intensity,CaRvs167-3,22.5
same,SPOT peptide array binding signal intensity,CaSho1,98
same,SPOT peptide array binding signal intensity,CaSla1-D1-D2,2100
same,SPOT peptide array binding signal intensity,CaSla1-D3,391
same,SPOT peptide array binding signal intensity,ScAbp1,114
same,SPOT peptide array binding signal intensity,ScBbc1,511
same,SPOT peptide array binding signal intensity,ScBem1-D1,13.5
same,SPOT peptide array binding signal intensity,ScBzz1-D1,1990
same,SPOT peptide array binding signal intensity,ScBzz1-D2,258
same,SPOT peptide array binding signal intensity,ScCyk3,19
same,SPOT peptide array binding signal intensity,ScFus1,40.5
same,SPOT peptide array binding signal intensity,ScHof1,2
same,SPOT peptide array binding signal intensity,ScHse1,473
same,SPOT peptide array binding signal intensity,ScLsb1,492
same,SPOT peptide array binding signal intensity,ScLsb2,559
same,SPOT peptide array binding signal intensity,ScLsb3,2080
same,SPOT peptide array binding signal intensity,ScLsb4,258
same,SPOT peptide array binding signal intensity,ScMyo3,940
same,SPOT peptide array binding signal intensity,ScMyo5,1490
same,SPOT peptide array binding signal intensity,ScNbp2,3190
same,SPOT peptide array binding signal intensity,ScPex13,318
same,SPOT peptide array binding signal intensity,ScRvs167,1430
same,SPOT peptide array binding signal intensity,ScSho1,894
same,SPOT peptide array binding signal intensity,ScSla1-D1-D2,3110
same,SPOT peptide array binding signal intensity,ScSla1-D3,883
same,SPOT peptide array binding signal intensity,SpAbp1-D1,505
same,SPOT peptide array binding signal intensity,SpBbc1,85.8
same,SPOT peptide array binding signal intensity,SpBzz1-D1,4250
same,SPOT peptide array binding signal intensity,SpBzz1-D2,1520
same,SPOT peptide array binding signal intensity,SpCyk3,1
same,SPOT peptide array binding signal intensity,SpHof1,361
same,SPOT peptide array binding signal intensity,SpHof1-2,53.5
same,SPOT peptide array binding signal intensity,SpHof1-3,340
same,SPOT peptide array binding signal intensity,SpHse1,72.2
same,SPOT peptide array binding signal intensity,SpLsb1,370
same,SPOT peptide array binding signal intensity,SpLsb4,1730
same,SPOT peptide array binding signal intensity,SpMyo1,800
same,SPOT peptide array binding signal intensity,SpNbp2,29.5
same,SPOT peptide array binding signal intensity,SpPex13,26.5
same,SPOT peptide array binding signal intensity,SpRvs167,1250
same,SPOT peptide array binding signal intensity,SpSla1-D1-D2,907
same,SPOT peptide array binding signal intensity,SpSla1-D3,2.5
RPKRRAPPPVPKKPS,SPOT peptide array binding signal intensity,CaNbp2,3680
same,SPOT peptide array binding signal intensity,CaRvs167,127
same,SPOT peptide array binding signal intensity,CaRvs167-3,170
same,SPOT peptide array binding signal intensity,CaSho1,236
same,SPOT peptide array binding signal intensity,CaSla1-D1-D2,3850
same,SPOT peptide array binding signal intensity,CaSla1-D3,920
same,SPOT peptide array binding signal intensity,ScAbp1,3840
same,SPOT peptide array binding signal intensity,ScBbc1,835
same,SPOT peptide array binding signal intensity,ScBem1-D1,69
same,SPOT peptide array binding signal intensity,ScBzz1-D1,1610
same,SPOT peptide array binding signal intensity,ScBzz1-D2,75.5
same,SPOT peptide array binding signal intensity,ScCyk3,17.5
same,SPOT peptide array binding signal intensity,ScFus1,42.5
same,SPOT peptide array binding signal intensity,ScHof1,0.5
same,SPOT peptide array binding signal intensity,ScHse1,432
same,SPOT peptide array binding signal intensity,ScLsb1,819
same,SPOT peptide array binding signal intensity,ScLsb2,796
same,SPOT peptide array binding signal intensity,ScLsb3,3720
same,SPOT peptide array binding signal intensity,ScLsb4,95
same,SPOT peptide array binding signal intensity,ScMyo3,705
same,SPOT peptide array binding signal intensity,ScMyo5,471
same,SPOT peptide array binding signal intensity,ScNbp2,5640
same,SPOT peptide array binding signal intensity,ScPex13,482
same,SPOT peptide array binding signal intensity,ScRvs167,1640
same,SPOT peptide array binding signal intensity,ScSho1,2030
same,SPOT peptide array binding signal intensity,ScSla1-D1-D2,3510
same,SPOT peptide array binding signal intensity,ScSla1-D3,896
same,SPOT peptide array binding signal intensity,SpAbp1-D1,3020
same,SPOT peptide array binding signal intensity,SpBbc1,115
same,SPOT peptide array binding signal intensity,SpBzz1-D1,1740
same,SPOT peptide array binding signal intensity,SpBzz1-D2,713
same,SPOT peptide array binding signal intensity,SpCyk3,4
same,SPOT peptide array binding signal intensity,SpHof1,374
same,SPOT peptide array binding signal intensity,SpHof1-2,43.2
same,SPOT peptide array binding signal intensity,SpHof1-3,972
same,SPOT peptide array binding signal intensity,SpHse1,221
same,SPOT peptide array binding signal intensity,SpLsb1,1830
same,SPOT peptide array binding signal intensity,SpLsb4,925
same,SPOT peptide array binding signal intensity,SpMyo1,687
same,SPOT peptide array binding signal intensity,SpNbp2,173
same,SPOT peptide array binding signal intensity,SpPex13,220
same,SPOT peptide array binding signal intensity,SpRvs167,1300
same,SPOT peptide array binding signal intensity,SpSla1-D1-D2,1490
same,SPOT peptide array binding signal intensity,SpSla1-D3,2
